Compound activity: PubChem BioAssay, National Center for Advancing Translational Sciences (NCATS)
The list is not random: actives were taken first. Their share in the collection is about 1.8%.
TCR activator = Activators of T cell receptors: qHTS campaign | Potency, µM (highest dose often 9.22 µM), for the others: top-dose activation of IL-2 secretion, most hits filed as activators | primary human leukocytes, anti-CD3, IL-2 HTRF, 48 h | 330,000 tested, under 10 active; also: % of control where 0% means no effect
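HTRF read-out of IL-2 secretion: europium cryptate donor excited at 320nm, d2 acceptor emission at 665nm. Cells were primary human leukocytes incubated 48 hr with compounds and a-CD3 beads, supplying TCR signal only.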
MBNL1 CUG block = qHTS Assay for Inhibitors of MBNL1-poly(CUG) RNA binding. Muscleblind-like protein 1 (Homo sapiens), Q9NR56. TR-FRET MBNL1-His/biotin-(CUG)12 binding, 665/545 ratio. 280,000 tested, 0.036% active. Potency, µM (top dose mostly 57.5 µM), for the others: at the highest dose activity change, negative = inhibition, hits mostly inhibitors; active = well fitted inhibition curve with a large enough effect in the signal ratio, with a control signal flat, not every such curve was filed as active; inconclusive = small, poorly fitted or top-dose-only effect, or effect the other way, or a change in a side signal; inactive = no such curve, though single readings can be large or run the other way; the % refers to the signal ratio; also: potency is read from the fitted curve at half-maximal effect; % is scaled to controls: 0 for no effect and ±100 for the full control effect
Target sequence (Q9NR56 whole entry, looked up): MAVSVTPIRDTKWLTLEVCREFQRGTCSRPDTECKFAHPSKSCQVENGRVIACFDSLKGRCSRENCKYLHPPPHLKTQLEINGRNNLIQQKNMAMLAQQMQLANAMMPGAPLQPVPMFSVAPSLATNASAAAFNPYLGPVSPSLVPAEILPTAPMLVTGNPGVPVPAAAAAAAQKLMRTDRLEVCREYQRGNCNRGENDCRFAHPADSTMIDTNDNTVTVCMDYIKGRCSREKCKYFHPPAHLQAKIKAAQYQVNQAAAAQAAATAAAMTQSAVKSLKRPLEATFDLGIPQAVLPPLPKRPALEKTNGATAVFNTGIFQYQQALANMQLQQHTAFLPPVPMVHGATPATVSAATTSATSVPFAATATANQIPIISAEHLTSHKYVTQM
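His-tagged MBNL1 binding to biotinylated (CUG)12 RNA was measured by TR-FRET using terbium anti-His antibody (0.055 ng/ul final) and streptavidin-XL665 (5 nM final). Compounds were titrated 92 nM to 58 uM; 60 min at room temperature.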
Glioma ERSR ind = qHTS for Inducers of the Endoplasmic Reticulum Stress Response (ERSR) in Human Glioma: qHTS; U87-MG GRP78 promoter luciferase reporter, 16 h; Potency, µM, for the others: at the top dose activation, usual class: activators; 420,000 tested, 0.02% active; also: potency is read from the fitted curve at half-maximal effect; series mostly up to about 76 µM; % of control where 0% means no effect; nearly all actives have a fitted effect of over 35% in size
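Stably transfected U87-MG human glioma cells carrying a GRP78-based luminescent sensor were seeded at 1000 cells/well, pin-dosed with compounds and incubated 16 h. Luciferase reagent was then added, and end-point luminescence was read after 10 min at room temperature.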
ClpP mod = qHTS Assay for Activators of ClpP | ATP-dependent Clp protease proteolytic subunit (Bacillus subtilis (strain 168)), P80244 | purified B. subtilis ClpP, FRET peptide cleavage, 20 min | Potency, µM (doses to about 57.5 µM), for inactives: at the highest dose activity change, negative = active | 340,000 tested, 1.9% active | AID 651965, 2013; active = well fitted falling curve with a large enough effect; inconclusive = small, poorly fitted or top-dose-only effect; inactive = no such curve, though single readings can be large or run the other way; also: potency is read from the fitted curve at half-maximal effect; the source files actives as falling curves though it sought activators and does not explain the sign; nearly all actives have a fitted effect of over 65% in size
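Buffer: 100 mM Tris/HCl pH8, 100 mM KCl, 0.05% low protease BSA, 2.5% glycerol, 0.01% Tween-20. ClpP 10 microg/mL final; 20 min RT; delta FRET normalized to ADEP and DMSO controls.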
Mito fusion act = qHTS Assay for Small Molecule Inhibitors of Mitochondrial Division or Activators of Mitochondrial Fusion; 320,000 tested, 0.23% active; Potency, µM (top dose mostly 46.1 µM), for the others: at the top dose growth rescue (activation), most hits filed as activators; S. cerevisiae fusion-defective mutant growth rescue, CellTiterGlo 48 h; also: potency is read from the fitted curve at half-maximal effect; % of control where 0% means no effect; nearly all actives have a fitted effect of over 45% in size
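Read-out: ATP-based luminescence (CellTiterGlo, 10 min ambient) reporting growth of fusion-defective ts yeast after 48 hours at 37C on glycerol/ethanol YPEG medium in the presence of compound.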
A-T KAP1 phos = qHTS Assay for Identifying a Potential Treatment of Ataxia-Telangiectasia; F2112 A-T fibroblasts, KAP-1 phosphorylation AlphaLISA; neocarzinostatin DNA damage 30 min before lysis; Potency, µM (highest dose often 57.5 µM), for the others: at the top dose activation, actives largely listed as activators; 320,000 tested, 0.19% active; also: potency is read from the fitted curve at half-maximal effect; % of control where 0% means no effect; nearly all actives have a fitted effect of over 45% in size
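hTERT-immortalized A-T patient fibroblasts (F2112), 500 cells/well in OPTI-MEM, 1% FBS, got compounds for 60 min, then NCS for 30 min at 37C. Lysates were then assayed for phospho-KAP-1 by AlphaLISA (anti-pKAP1 donor, anti-KAP1 acceptor beads), 6 hr at 25C.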
* = called active by the depositor; ? = inconclusive; . = no result given; [ ] = dose if it differs, or a comment. Unless noted, calls follow the shape of the dose curve; as a rule, active = well fitted curve in the direction sought with a large enough effect; inconclusive = small, poorly fitted or top-dose-only effect, or another doubt; inactive = no such curve, though single readings can be large; an effect the other way counts as inactive or inconclusive.

SMILES	TCR activator	MBNL1 CUG block	Glioma ERSR ind	ClpP mod	Mito fusion act	A-T KAP1 phos
CCCC(=O)OCCNC(=O)c1cc2ccccc2oc1=O	-2%	?	0%	18µM*	-2%	-6%
CCOC(=O)c1ccc2[nH]c(C)cc(=O)c2c1	-13%	4%	6%	3.5µM*	3%	-13%
COc1ccc(CN2C[C@H](Sc3nc4ccccc4[nH]3)C[C@H]2C(=O)N(C)C)c2ccccc12	.	.	-5%	.	.	.
O=C(CSc1nc2c([nH]c3ccccc32)c(=O)n1-c1ccc(F)cc1)NCC1CCCO1 (configuration not stated)	.	.	-4%	22µM*	.	.
O=C(OCc1ccc(C(=O)c2ccccc2)cc1)c1cccc(-c2nnc(-c3ccccc3)o2)c1	4%	-9%	-4%	-2%	-2%	-1%
Clc1ccc(C[n+]2csc3ccccc32)cc1	5%[46.1 µM]	-5%[11.5 µM]	8%	-1%	11µM*	-6%
Cc1ccc(CN2CCc3nnc(C(C)NC(=O)c4cc(F)ccc4F)n3CC2)o1 (configuration not stated)	.	.	-5%	.	.	.
CCc1ccccc1NC(=S)N1CCN(c2cccc(OC)c2)CC1	.	2%	-9%	10µM*	-15%	-4%
COc1ccc2c(c1)CCc1sc(NC(=O)c3ccc(C)cc3)nc1-2	-7%	-10%	-4%	35µM*	-7%	6%
COc1ccc(-c2cc(C(F)(F)F)n3nc(C(=O)NCCCn4ccnc4)cc3n2)cc1	-2%	?	1%	28µM*	0%	.
CCCCCCCC(=O)Nc1ccc(C(=O)N/N=C/c2cccc([N+](=O)[O-])c2)cc1	4%	0%	6%	28µM*	0%	0%
COc1cc(C)c(CN2C[C@H](Sc3nc4ccccc4[nH]3)C[C@H]2C(=O)N(C)C)cc1C	.	.	-6%	.	.	.
Fc1ccc(-c2cc3nc(-c4ccccc4)cc(N4CCN(CCN5CCOCC5)CC4)n3n2)cc1	3%	15%	-3%	?	?	12%
O=C(NCCCN1CCOCC1)c1cc2ccccc2oc1=O	-7%	?	1%	28µM*	-1%	0%
